Test results taken from ChEMBL document CHEMBL3433997, “St. Jude Leishmania screening dataset” (2016).

Tests used:
Type in all cases: functional
[1] = biological target: Solute carrier family 2, facilitated glucose transporter member 1 (Homo sapiens) (UniProt P11166); assay: ST_JUDE_LEISH: Cytotoxicity at 2uM final concentration against transgenic Leishmania Mexicana promastigotes LmGLUT1 that are glucose transport deficient and complemented with the human glucose transporter GLUT1. Activity is measured by DNA content using SYBR green in vitro
Solute carrier family 2, facilitated glucose transporter member 1 (Homo sapiens), sequence (P11166 whole entry): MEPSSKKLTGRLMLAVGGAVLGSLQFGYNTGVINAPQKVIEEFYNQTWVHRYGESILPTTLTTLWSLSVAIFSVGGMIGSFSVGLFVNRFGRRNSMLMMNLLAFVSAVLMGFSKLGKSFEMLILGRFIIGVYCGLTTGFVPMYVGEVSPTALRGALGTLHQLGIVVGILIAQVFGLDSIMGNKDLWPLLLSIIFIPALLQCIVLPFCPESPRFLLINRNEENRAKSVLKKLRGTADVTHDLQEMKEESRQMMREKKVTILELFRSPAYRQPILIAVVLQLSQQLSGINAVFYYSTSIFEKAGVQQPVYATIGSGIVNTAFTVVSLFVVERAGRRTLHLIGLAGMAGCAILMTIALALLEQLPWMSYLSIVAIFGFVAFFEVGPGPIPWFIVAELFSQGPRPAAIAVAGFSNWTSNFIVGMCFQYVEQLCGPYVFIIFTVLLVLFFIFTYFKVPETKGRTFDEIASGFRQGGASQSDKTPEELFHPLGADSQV

[2] = biological target: Hexose transporter 1 (Plasmodium falciparum) (UniProt O97467); assay: ST_JUDE_LEISH: Cytotoxicity at 2uM final concentration against transgenic Leishmania Mexicana promastigotes LmPfHT that are glucose transport deficient and complemented with the Plasmodium falciparum hexose transporter. Activity is measured by DNA content using SYBR green in vitro
[3] = biological target: Glucose transporter (Leishmania mexicana) (UniProt O61059); assay: ST_JUDE_LEISH: Cytotoxicity at 2uM final concentration against transgenic Leishmania Mexicana promastigotes LmGT2 that are glucose transport deficient and complemented with the L. Mexicana glucose transporter 2. Activity is measured by DNA content using SYBR green in vitro

Compound	inhibition [1] [%]	inhibition [2] [%]	inhibition [3] [%]
Cc1cc(=NN=Cc2ccc(F)cc2)c2cc(C(F)(F)F)ccc2[nH]1	2.35	2.57	0.92
COc1ccc(CN2CCCN(Cc3cccc(NC(=O)c4cc5ccccc5s4)c3)CC2)cc1	0.39	-0.1	-1.39
CNCCNCc1ccc(-c2cccc(-c3nc4cc(C(F)(F)F)ccc4[nH]3)c2)cc1	3.52	0.66	1.45
Cc1cc(NCCC(=O)NCCOc2ccccc2)nc(NCc2ccccc2C)n1	3.15	0.58	0.45
COc1cc2nc(NCc3ccc(S(N)(=O)=O)cc3)nc(Nc3ccc(Oc4ccccc4)cc3)c2cc1OC	4.15	4.39	3.67
O=C(Nc1cccc(-c2ccc(-c3nc4cc(F)ccc4[nH]3)cc2)c1)c1cccnc1	7.59	7.21	6.47
CCCCN(CCCC)CCCN(CCCN(CCCC)CCCC)c1cc(C)nc(Nc2ccc3cc(Br)ccc3c2)n1	12	10.1	6.68
CC(C)(C)NS(=O)(=O)c1cc(C(=O)N2CCC(CCN3CCC(O)(c4cccc(C(F)(F)F)c4)CC3)(c3cccc(F)c3)CC2)c(Cl)cc1F	1.73	1.52	-0.37
Cc1ccc(N2CCc3c(-c4cc5cccnc5nc4C)cc(C)nc32)c(Cl)c1	4.06	6.18	3.42
CN(C)C(CNC(=O)c1cc(-c2ccncc2)c(-c2cc3ccccc3[nH]2)o1)c1ccccc1 (stereo unspecified)	3.53	2.32	2.06
Cc1cccc(OCC(=O)Nc2cccc(NC(=O)COc3cccc(C)c3)n2)c1	0.99	1.55	1.64
O=C(Nc1ccc(NC2=NCCN2)cc1)c1ccc(C(=O)Nc2ccc(NC3=NCCN3)cc2)cc1	17.6	18.1	6.75
